From PubChem
SRC3 inh: SRC3 coactivator transcriptional activity inhibitors, primary screen, cell-based, luminescence. Nuclear receptor coactivator 3 (Homo sapiens), Q9Y6Q9. HEK293 GAL4-SRC3 luciferase reporter. inhibition, % at 3.6 µM. 360,000 tested, 0.17% active. AID 588352, 2011;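 active = inhibition above a per-campaign cutoff, the mean of all compounds plus 3 SD, cut at about 60% in these data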;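 note: 0% = DMSO-treated cells and 100% = gossypol-treated cells at 36 µM; higher means less SRC3-driven luciferase light from the GAL4 reporter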
COUP-TFII inh: NR2F2 transcriptional activity inhibitors, primary screen, cell-based, luciferase reporter, HEK293T, luminescence. COUP transcription factor 2 (Homo sapiens), P24468. HEK293T NGFI-A luciferase reporter. inhibition, % at 8.6 µM. 370,000 tested, 0.7% active;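 active = inhibition above a per-plate cutoff, mean inhibition of test wells between control levels plus 3 SD, cut at about 38% in these data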;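 note: cells cotransfected with COUP-TFII expression vector driving the NGFI-A reporter; 0% = median of COUP-TF2 test wells and 100% = reporter-only cells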
NR5A2 inv ag: LRH-1 (NR5A2) inverse agonists, primary screen, cell-based, luminescence, HEK293T, StAR-luciferase reporter; Nuclear receptor subfamily 5 group A member 2 (Homo sapiens), O00482; LRH-1 transfected, 24 h; inhibition, % at 3.6 µM; 360,000 tested, 0.13% active;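 active = inhibition above the mean inhibition of all tested compounds plus 3 SD, cut at about 73% in these data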;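 note: 0% = DMSO wells and 100% = reporter-only cells lacking LRH-1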
NCOA1 inh: SRC1 coactivator transcriptional activity inhibitors, primary screen, cell-based, luminescence. inhibition, % at 3.6 µM. 360,000 tested, 0.12% active. AID 588354, 2011. HEK293 GAL4-SRC1 luciferase reporter;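 active = inhibition above the campaign mean plus 3 SD, with each screening campaign given its own cutoff, cut at about 60% in these data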;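 note: 0% = DMSO treated cells and 100% = gossypol at 36 µM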
Target sequence (Q15788 whole entry, looked up, the tested form may be a part): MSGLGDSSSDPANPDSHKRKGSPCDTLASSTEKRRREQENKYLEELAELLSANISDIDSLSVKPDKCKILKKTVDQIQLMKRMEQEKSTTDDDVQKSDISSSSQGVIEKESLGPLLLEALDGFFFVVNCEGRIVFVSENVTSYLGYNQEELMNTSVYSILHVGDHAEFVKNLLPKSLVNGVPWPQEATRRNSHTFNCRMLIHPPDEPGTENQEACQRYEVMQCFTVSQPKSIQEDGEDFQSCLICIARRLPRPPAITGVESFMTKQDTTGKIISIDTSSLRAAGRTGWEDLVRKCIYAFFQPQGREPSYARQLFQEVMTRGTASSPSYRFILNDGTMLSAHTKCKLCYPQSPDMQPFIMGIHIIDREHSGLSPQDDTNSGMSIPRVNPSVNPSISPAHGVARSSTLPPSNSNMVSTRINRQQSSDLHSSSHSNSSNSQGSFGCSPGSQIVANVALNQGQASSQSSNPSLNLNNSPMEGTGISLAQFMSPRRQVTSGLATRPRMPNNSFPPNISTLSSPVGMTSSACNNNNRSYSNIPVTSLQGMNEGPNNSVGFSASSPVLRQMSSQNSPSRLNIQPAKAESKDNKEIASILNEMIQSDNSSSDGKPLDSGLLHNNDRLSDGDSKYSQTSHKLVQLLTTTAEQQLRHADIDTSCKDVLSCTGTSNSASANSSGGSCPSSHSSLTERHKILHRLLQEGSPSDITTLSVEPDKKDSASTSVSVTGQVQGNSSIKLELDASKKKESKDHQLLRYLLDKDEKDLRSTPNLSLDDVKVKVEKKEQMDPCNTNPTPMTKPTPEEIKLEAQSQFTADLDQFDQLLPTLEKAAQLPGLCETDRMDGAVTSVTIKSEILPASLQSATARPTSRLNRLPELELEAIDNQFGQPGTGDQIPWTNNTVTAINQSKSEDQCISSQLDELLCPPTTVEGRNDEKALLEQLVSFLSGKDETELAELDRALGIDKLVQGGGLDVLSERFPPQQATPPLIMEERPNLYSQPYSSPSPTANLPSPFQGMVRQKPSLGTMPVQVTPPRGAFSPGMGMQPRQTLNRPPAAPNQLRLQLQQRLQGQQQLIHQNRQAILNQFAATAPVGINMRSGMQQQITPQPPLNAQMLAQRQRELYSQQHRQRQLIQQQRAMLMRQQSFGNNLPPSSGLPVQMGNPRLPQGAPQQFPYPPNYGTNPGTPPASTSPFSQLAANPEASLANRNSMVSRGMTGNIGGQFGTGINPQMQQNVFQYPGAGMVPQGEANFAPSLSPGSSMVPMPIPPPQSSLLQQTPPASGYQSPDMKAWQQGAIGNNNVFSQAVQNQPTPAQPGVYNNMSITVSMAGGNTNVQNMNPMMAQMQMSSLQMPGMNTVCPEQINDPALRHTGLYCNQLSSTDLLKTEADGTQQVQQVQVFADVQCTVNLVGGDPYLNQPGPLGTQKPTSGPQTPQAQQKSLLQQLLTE
NCOA2 inhibitor: inhibition of GAL4-SRC2 driven luciferase reporter, primary screen, SRC2 inhibitor project, cell-based, luminescence; inhibition, % at 9 µM; Nuclear receptor coactivator 2 (Homo sapiens), Q15596; 370,000 tested, 0.17% active; HEK293 GAL4-SRC2 luciferase reporter;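 active = inhibition above the mean inhibition of all tested compounds plus 3 SD, set per campaign, cut at about 52% in these data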;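 note: 0% = DMSO treated cells and 100% = cells given Gossypol at 36 µM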
Gli-Sufu antag: Gli-Sufu pathway antagonists, primary screen, luciferase luminescence, Sufu-KO-LIGHT cells, uHTS; inhibition, % at 5 µM; AID 588413, 2011; 340,000 tested, 0.74% active; Sufu-KO-LIGHT fibroblasts, Gli luciferase reporter luminescence;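 active = inhibition above about 55%, limit read from the data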;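 note: 0% = DMSO-treated cells and 100% = wells with medium but no cells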
Gal4-VP16 ctr: Gal4-VP16 luciferase reporter inhibitors, counter-screen for COUP-TFII antagonist project, cell-based, luminescence, HEK293; shares compounds with COUP-TFII inh; inhibition, % at 8.5 µM; 2,500 tested, 25% active; AID 687007, 2013; in the data active = inhibition above about 13%
NR2F2 inh conf: NR2F2 transcriptional activity inhibitors, confirmation, cell-based, luciferase reporter, HEK293, triplicate; shares compounds with COUP-TFII inh; HEK293 NGFI-A luciferase reporter, luminescence; inhibition, % at 8.5 µM; 2,500 tested, 45% active; AID 687008, 2013;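 active = mean inhibition over three repeats above a set limit taken from the earlier primary screen, cut at about 38% in these data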;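 note: 100% = cells given the luciferase reporter alone without the COUP-TF2 vector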
The depositor's hits bear a star; . = no result shown. In the library only some 1.3% were active in any assay of this set; here they are far more common.

SMILES	SRC3 inh	COUP-TFII inh	NR5A2 inv ag	NCOA1 inh	NCOA2 inhibitor	Gli-Sufu antag	Gal4-VP16 ctr	NR2F2 inh conf
OC(c1ccc(-c2ccccc2)cc1)c1ncc(-c2ccccc2)[nH]1 (stereo unspecified)	9	57*	5	9	-13	.	-10	-15
CC(C)(C)c1ccc2c(c1)OC(C(=O)N/N=C/c1ccc[nH]1)CO2 (stereo unspecified)	.	47*	.	.	.	.	0	40*
CN1C(=O)/C(=C/c2coc3ccc(O)cc3c2=O)SC1=S	-18	-11	21	1	-1	9	.	.
CN(C)S(=O)(=O)N1CCC(Oc2cccc(C(=O)NCCC3=CCCCC3)c2)CC1	12	56*	11	5	27	8	-8	17
CCOC(=O)Cc1ccc(NC(=O)c2ccccc2Br)cc1	-3	2	10	-5	-11	-10	.	.
COc1ccc(-c2cc3nc(C)n(N)c(=O)c3s2)cc1	70*	66*	28	58	71*	76*	60*	77*
O=S(=O)(CC1NCc2cc(F)ccc21)NCc1ccccc1 (stereo unspecified)	.	-8	.	.	6	.	.	.
CC(C)(C)c1ccc(NC(=O)COc2ccc(-n3ccnc3)cc2)cc1	8	51*	24	4	34	34	2	47*
O=C(c1cc(COc2ccc3ncccc3c2)on1)N1CCC(O)CC1	-19	24	-7	-15	-22	27	.	.
O=C(CCCN1C(=O)/C(=C/c2ccccc2Cl)SC1=S)Nc1ccccn1	15	40*	30	20	69*	9	6	25
CC(=O)C1=C(C)N(Cc2ccc(F)cc2)C(=S)NC1c1ccc(Cl)cc1 (stereo unspecified)	.	-2	.	.	-10	.	.	.
CCCC1C(=O)Nc2ccccc2N1C(=O)c1ccc(C(C)(C)C)cc1 (stereo unspecified)	17	1	30	13	-18	28	.	.
CCOC(=O)C1(Cc2cccc(OC)c2)CCN(C/C=C/c2ccccc2)CC1	5	26	-4	-6	24	41	.	.
O=C(Nc1nccs1)c1ccc(S(=O)(=O)NCC2CCCCC2)cc1	28	60*	42	6	7	42	8	41*
COC(=O)c1ccc(CN2CCc3ccc(NC(=O)c4ccncc4)cc3C2)cc1	11	48*	9	-32	41	20	6	30
CC(=O)Nc1ccc(NC2=C/C(=N/S(=O)(=O)c3cccs3)c3ccccc3C2=O)cc1	80*	50*	26	-4	43	-11	17*	23
COC(=O)[C@]12C[C@H](CC(=O)N3CCCCC3)C(=O)N(Cc3cccc4ccccc34)C1=C[C@H](C1CCCC1)O[C@@H]2C	.	1	.	.	2	.	.	.
CCOc1ccc(C(=O)O/N=C(\N)c2ccccn2)cc1	39	81*	29	17	65*	21	-93	-4
Cc1ccc(/C=C2\SC(=S)N(CCCC(=O)NC3CCCC3)C2=O)cc1	57	42*	34	59	89*	16	12	21
COc1cc(C(=O)O/N=C(\N)c2ccccn2)cc(OC)c1OC	-4	-7	-13	-8	-6	4	.	.
Cc1ccc(-c2nc3ccccc3o2)cc1NC(=O)Cc1cccs1	-31	-9	23	0	-6	-3	.	.
CC(O)c1nc2ccccc2n1C/C=C/c1ccccc1 (stereo unspecified)	-5	-1	8	-13	2	4	.	.
COc1ccc2nc(NC(=O)c3ccccc3C(=O)O)sc2c1	-9	-2	-4	-3	-37	29	.	.
CCCC(=O)Nc1sc(C)c(C)c1C#N	13	-11	9	4	-35	20	.	.
COc1ccc(NC(=O)CSc2nnc(-c3cccs3)o2)cc1Cl	.	-8	.	.	-15	.	.	.
SMILES	SRC3 inh	COUP-TFII inh	NR5A2 inv ag	NCOA1 inh	NCOA2 inhibitor	Gli-Sufu antag	Gal4-VP16 ctr	NR2F2 inh conf
CC(=O)OC[C@]12CC[C@H]3[C@@](C)(CC[C@H]4C(C)(C)CCC[C@]34C)[C@@H]1CC(C1=CC(=O)OC1O)O2 (stereo partly specified)	85*	82*	103*	80*	80*	.	93*	105*
CC(CC(=O)Nc1ccc(Cl)c(S(=O)(=O)N2CCOCC2)c1)c1ccccc1 (stereo unspecified)	18	63*	22	29	29	46	4	51*
O=C(O)c1cccc(CSc2nnc(-c3ccc(Cl)cc3)o2)c1	0	40*	-2	-4	55*	11	37*	9
COC(=O)[C@]12C[C@H](CC(=O)NCC3CCCCC3)C(=O)N(Cc3cccc4ccccc34)C1=C[C@H](C1CCCC1)O[C@@H]2C	.	1	.	.	6	.	.	.
O=C(Nc1ccc(Cl)cc1)/C(=C/c1cccc(O)c1)c1nc2ccccc2s1	27	66*	53	6	55*	10	40*	54*
CCOC(=O)COc1ccc(S(=O)(=O)NCc2ccncc2)cc1	-4	49*	15	0	-6	12	-8	17
CNc1ccccc1/C(O)=C(\C#N)C(=O)NCc1cccc2ccccc12	.	-8	.	.	14	.	.	.
CC1=CC2C(C(O)CC3(C)C2CC(C)C32OCOC23COCO3)C2(C)C/C(=C\O)C(=O)C=C12 (stereo unspecified)	-21	52*	-11	-20	-48	42	21*	42*
Cc1ccc(/C=N/Nc2ccc(C(=O)O)cc2)s1	15	41*	-16	-15	40	10	-84	9
Cc1nc(CCNC(=O)CC2C(=O)NCCN2Cc2ccccc2)nc2c1CCC2 (stereo unspecified)	-11	0	22	10	-17	-10	.	.
Cc1ccc2nc(NC(=O)C3CCN(S(=O)(=O)c4cccs4)CC3)sc2c1	24	57*	33	12	1	5	-3	32
